# In the library only some 5.7% were active in any assay of this set; here they are far more common.
# HT1080 IDH1KD tx – qHTS for induction of synthetic lethality in tumor cells producing 2HG: qHTS for the HT-1080-IDH1KD cell line. 360,000 tested, 2% active. HT-1080 IDH1 knockdown viability, ATP luminescence, 48 h. Potency, µM (titrated, usually from 46.1 µM), for the others: top-dose activity, negative = toxicity, hits mostly cytotoxic. AID 686971, 2013;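 also: 0% = DMSO wells and -100% = cell-free medium wells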
#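 Cytotoxicity counter-line: IDH1KD HT-1080, 48 h, CellTiter-Glo. Curves classed by r2, magnitude and activity.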
# KB-3-1 cytotox – qHTS assay for MDR1-selective chemotherapeutics: Primary screen using the parental adenocarcinoma cell KB-3-1; KB-3-1 viability, CellTiter-Glo ATP luminescence, 72 h; Potency, µM (titrated, usually from 46.1 µM), usual class: cytotoxic; 400,000 tested, 1.4% active; also: nearly all actives have a fitted effect of over 60% in size
#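 Cytotoxicity in the drug-sensitive parental line KB-3-1 was scored as loss of CellTiter-Glo luminescence following 72 h incubation with compound. Values come from curve fitting of normalized concentration-response data.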
# KB-V1 cytotox – qHTS assay for MDR1-selective chemotherapeutics: Primary screen using the drug-selected MDR subline cells KB-V1 | 400,000 tested, 3.4% active | Potency, µM (titrated, usually from 46.1 µM), actives largely listed as cytotoxic | KB-V1 MDR cells viability, CellTiter-Glo, 72 h | AID 1347076, 2019; also: nearly all actives have a fitted effect of over 60% in size
#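 Drug-selected KB-V1 cells, grown in DMEM lacking phenol red with 10% FBS, receive compound titrations; after three days at 37 degrees C, surviving cell ATP is quantified by CellTiter-Glo luminescence and responses normalized and curve-fitted.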
# HT1080-NT tox – qHTS for induction of synthetic lethality in tumor cells producing 2HG: qHTS for the HT-1080-NT fibrosarcoma cell line; Potency, µM (series often up to 46.1 µM), inactives show top-dose activity, negative = less viability, most hits filed as cytotoxic; HT-1080-NT fibrosarcoma viability, CellTiter-Glo ATP luminescence, 48 h; 360,000 tested, 1.6% active;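 also: NT is the 2HG producing partner of a matched IDH1 knockdown line; 0% = DMSO-treated cells and -100% = media-only wells without cells; nearly all actives have a fitted effect of over 55% in size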
#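 Fibrosarcoma NT cells, 750 per well in 5% FBS RPMI, were exposed to compound for 48 hours. Viability: CellTiter-Glo luminescence.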
# * hit, by the source's call; i = inactive; ? = inconclusive; . = no result shown; ! = a repeat was not active; [ ] = another dose, or the depositor's remark. Calls follow the shape of the dose curve; as a rule, active = well fitted curve in the direction sought with a large enough effect; inconclusive = small, poorly fitted or top-dose-only effect, or another doubt; inactive = no such curve, though single readings can be large; an effect the other way counts as inactive or inconclusive. Unless noted, % is scaled to controls: 0 for no effect and ±100 for the full control effect; potency is read from the fitted curve at half-maximal effect.
SMILES,HT1080 IDH1KD tx,KB-3-1 cytotox,KB-V1 cytotox,HT1080-NT tox
CCOC(=O)N1CCc2c(sc3c2c(=O)n(-c2ccc(Cl)cc2)c(=O)n3CC(=O)Nc2ccccc2)C1,.,i,i,.
Cc1ccc(NC(=O)CCNS(=O)(=O)c2ccccc2)cc1S(=O)(=O)N1CCOCC1,4%,i,i,-2%
Clc1cccc[n+]1CCc1ccccc1,.,i,i,.
COc1cccc(/C=N/NC(=O)CNC(=O)COc2cccc(C)c2)c1O,23µM*,?,?,?
CCOC(=O)N1CCN(C(=O)c2ccc3c(=O)n(Cc4ccc(Cl)cc4)c(=S)[nH]c3c2)CC1,-21%,23µM*,13µM*,-2%
O=C(CC(C(=O)O)c1ccc(Cl)cc1)c1ccccc1 (configuration not stated),11%,i,i,-1%
COc1ccc(NC(=O)c2nc(C)c(C3(C)CC(c4cccnc4)=NO3)s2)cc1 (configuration not stated),6.5µM*,4.6µM*,?,?
Cc1ccc(-c2cc(C(=O)N(Cc3ccccc3)Cc3ccco3)no2)cc1F,.,i,i,.
CC1CCCN(C(=O)CSc2c3c(nc4cc(Cl)ccc24)CCCC3)C1 (configuration not stated),.,i,i,.
Cc1cccc(NC(=S)N(CCN(C)C)Cc2cc3cc(C)ccc3[nH]c2=O)c1,?,i,?,16µM*
COC(=O)c1cc(C(=O)N2CCN(c3ccccc3OC)CC2)cc([N+](=O)[O-])c1,0.33µM*,1.2µM*,1.3µM*,0.33µM*
COc1ccc(N2CCN(C3C(=O)Nc4ccccc4-n4nnnc43)CC2)cc1 (configuration not stated),7%,i,?,0%
CC(C)c1ccc(Nc2sc(C(=O)c3ccccc3)c(N)c2S(=O)(=O)c2ccccc2)cc1,.,i,i,.
CCOC(=O)C[C@H]1c2cc(F)ccc2S(=O)(=O)N1Cc1cc(OC)c(OC)c(OC)c1,.,i,?,.
CCCCCNC1=CC(=O)CC(c2ccccc2)C1 (configuration not stated),-11%[9.24 µM],?,15µM*,?
COc1ccc2cc(S(=O)(=O)c3ccccc3F)c(=O)oc2c1,.,i,i,.
COc1cc(CCC(=O)Nc2ccc(C)c(S(=O)(=O)N3CCCCCC3)c2)cc(OC)c1OC,?,6.5µM*,3.7µM*,-4%
Oc1c(Br)cc(Br)c2cccnc12,?,i,?,16µM*
Cc1ccc(NC(=O)CN2CCCN(S(=O)(=O)c3ccc(Br)s3)CC2)cc1,-13%,i,4.6µM*,-6%
CCCN1CCN(CCNC(=O)Nc2ccc(OC)c(OC)c2)CC1,.,i,i,.
CC(C)N=c1scc(-c2cccs2)n1/N=C/c1ccc(O)c(O)c1O,16µM*,?,i,?
COc1cc(NC(=O)N2CCNC2=O)cc(C(=O)Nc2cccc(C(F)(F)F)c2)c1,5.8µM*,10µM*,i,4.6µM*
COc1ccc(S(=O)(=O)N2CCN(C(=O)c3ccc([N+](=O)[O-])o3)CC2)cc1,?,i,i,?
O=C(N/N=C\c1cccc(Cl)c1)c1n[nH]c2c1CCCC2,-29%,i,i,-6%
CCOC(=O)c1cccc(NC(=O)C2(S(=O)(=O)c3ccc(C)cc3)CC2)c1,-8%,i,18µM*!,5%
COc1ccc(S(=O)(=O)N2CCCOC2CNC(=O)C(=O)NCCc2ccco2)cc1C (configuration not stated),18µM*,6.5µM*,i,16µM*
CCc1cccc(NC(=O)C2CCCN(c3ncnc4onc(-c5ccc(F)cc5)c34)C2)c1 (configuration not stated),.,i,i,.
Cc1cc(C)c2[nH]c(=O)c(CN(CC3CCCO3)C(=S)NCc3ccco3)cc2c1 (configuration not stated),24%,i,i,13%
CCc1nnc2c3ccccc3nc(Nc3ccc(F)c(Cl)c3)n12,.,i,?,.
COc1cc2ccccc2cc1C(=O)N1CCCC(C(F)(F)F)C1 (configuration not stated),-11%,i,15µM*,2%

# Bioassay records from PubChem.
